Active and inactive are the calls of the source.
Legend:
Albumin (Bos taurus) = Albumin (Bos taurus) (UniProt P02769); test: bovine serum albumin binders on microarray, profiling panel, artefact control for SMM control protein annotation, biochemical, small-molecule microarray, Alexa647 label, 635/667 nm fluorescence (AID 1118); details: BSA-A647 binding, fluorescence 635 nm, higher = more signal;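 also: score merges 667 nm emission intensity and signal-to-noise per printed compound spot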
[1] = small-molecule microarray binders of probe aXIP, primary screen, biochemical, NeuroSMM set, 635/667 nm fluorescence (AID 1119); details: higher = more signal, called active from +8 up or from −8 down;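 also: probe is the protein aXip251-270 applied at 1 µg/mL to compound-printed slides; binding of probe to printed compounds measured as 667 nm fluorescence plus signal to noise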
[2] = small-molecule binders of probe aNOTCH3, primary screen, biochemical, small-molecule microarray, 635/667 nm fluorescence (AID 1120); details: higher = more signal;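 also: probe is a biotin-tagged antibody raised against NOTCH3 rather than NOTCH3 protein; score merges spot fluorescence near 667 nm with spot signal to noise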
[3] = small-molecule binders of probe aNOTCH2, primary screen, biochemical, small-molecule microarray, 635/667 nm fluorescence (AID 1121); details: higher = more signal;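 also: score merges feature fluorescence read at 667 nm with its signal to noise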
[4] = target: Carbonic anhydrase 2 (Homo sapiens) (UniProt P00918); test: CAII small-molecule binders, profiling panel, biochemical, small-molecule microarray, Alexa647-labelled CAII (AID 1122); details: CAII-A647 binding fluorescence, higher = more signal
[5] = COS7 lysate on small-molecule microarray, probe aHis, 635 nm (AID 1123); details: COS7 cell lysate, fluorescence, higher = more signal;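 also: z-score combines 667nm fluorescence intensity with signal-to-noise per printed compound spot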
[6] = compound binding in COS7 lysate, probe aLAP1, primary screen, cell lysate, small-molecule microarray (AID 1124); details: probe aLAP1, fluorescence, higher = more signal;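 also: lysate comes from COS7 cells expressing LAP1 and is applied at 0.3 µg/mL; score merges spot fluorescence near 667 nm with signal-to-noise over triplicate slides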
Sam68 (KHDRBS1) = test: Sam68 small-molecule binders, primary screen, biochemical, small-molecule microarray, 635 nm fluorescence (AID 1125); details: small-molecule microarray binding, higher = more signal;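 also: score merges 667 nm channel intensity with signal to noise over triplicate slides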
[7] = test system: Chordin-like protein 2 (CHRDL2); test: CHRDL2 small-molecule binders, primary screen, biochemical, small-molecule microarray, 635 nm fluorescence (AID 1126); details: small-molecule microarray binding, fluorescence 635 nm; higher = more signal;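 also: printed compound slides probed with Chrdl2 protein at 4 µg/mL for 1 h at 4 C; score merges 667 nm emission intensity with signal to noise over three replicate slides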
[8] = target: Concanavalin-A (Canavalia ensiformis) (UniProt P02866); test: ConA small-molecule binders, primary screen, artefact control for SMM control protein annotation, biochemical, small-molecule microarray, Alexa647 label, 635 nm (AID 1127); details: ConA-A647 binding fluorescence, higher = more signal;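 also: z combines 667 nm emission intensity with signal-to-noise across three replicate slides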
Concanavalin-A (Canavalia ensiformis), sequence (P02866 whole entry, looked up): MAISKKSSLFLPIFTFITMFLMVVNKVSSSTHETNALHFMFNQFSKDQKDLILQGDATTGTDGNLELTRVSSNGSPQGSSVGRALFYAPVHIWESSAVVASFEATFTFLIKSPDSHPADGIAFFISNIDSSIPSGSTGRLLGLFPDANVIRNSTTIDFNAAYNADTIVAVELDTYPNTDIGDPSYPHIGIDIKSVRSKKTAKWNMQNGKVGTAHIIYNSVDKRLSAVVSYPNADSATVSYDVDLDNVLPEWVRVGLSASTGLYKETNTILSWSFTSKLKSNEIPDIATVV

Albumin (Bos taurus), sequence (P02769 whole entry, looked up): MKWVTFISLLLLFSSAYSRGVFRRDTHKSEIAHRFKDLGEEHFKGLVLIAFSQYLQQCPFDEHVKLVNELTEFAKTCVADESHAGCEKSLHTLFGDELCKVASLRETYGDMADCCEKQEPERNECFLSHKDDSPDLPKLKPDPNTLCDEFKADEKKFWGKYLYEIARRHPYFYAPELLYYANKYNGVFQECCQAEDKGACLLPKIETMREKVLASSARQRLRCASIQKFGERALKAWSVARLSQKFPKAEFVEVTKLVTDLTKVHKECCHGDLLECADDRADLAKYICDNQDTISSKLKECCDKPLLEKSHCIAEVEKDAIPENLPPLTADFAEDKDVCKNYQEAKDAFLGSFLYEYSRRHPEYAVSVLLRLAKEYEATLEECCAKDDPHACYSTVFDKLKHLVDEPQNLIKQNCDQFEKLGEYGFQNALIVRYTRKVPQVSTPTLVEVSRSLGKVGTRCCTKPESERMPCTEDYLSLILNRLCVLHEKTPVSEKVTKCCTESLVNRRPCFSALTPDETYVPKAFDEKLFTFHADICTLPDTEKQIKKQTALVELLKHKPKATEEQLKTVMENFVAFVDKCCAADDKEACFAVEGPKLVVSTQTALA

SMILES	composite z-score (Albumin (Bos taurus))	composite Z-score [1]	composite z-score [2]	composite z-score [3]	composite z-score [4]	composite z-score [5]	composite z-score [6]	composite z-score (Sam68 (KHDRBS1))	composite z-score [7]	composite z-score [8]
O=C1OCCC/C=C\[C@H]2OC34C=CCN(Cc5ccccc5)C(=O)[C@H]3N(CCCCCCO)C(=O)[C@@H]4C12 (stereo not given in full)	-0.449	0.986 (inactive)	-0.262	-0.141	0.893	-0.19	0.468	0.139	-1.24	-1.3
CN(C)CCCNC(=O)[C@@]1(c2ccc([N+](=O)[O-])cc2)CC(=O)N(C2CCCCC2)[C@@H]1c1ccc(CO)cc1	0.611	-0.14 (inactive)	-0.0795	-0.146	0.395	1.68	-0.0291	0.819	-0.357	0.282
C[C@]1(C(=O)NC2CC2)c2ccccc2C(=O)N(Cc2cc(C(F)(F)F)cc(C(F)(F)F)c2)[C@H]1c1ccc(CO)cc1	-0.0744	0.676 (inactive)	0.208	-0.0712	0.412	1.28	0.283	1.32	0.39	0.835
CCCCN1CC=CC23O[C@@H]4/C=C\CCC(C)OC(=O)C4[C@H]2C(=O)N(CCCCCO)[C@@H]3C1=O (stereo not given in full)	-1.05	0.114 (inactive)	-0.422	-0.126	0.867	-0.427	1.34	-0.287	-1.4	-1.09
[N-]=[N+]=Nc1ccccc1C[C@@]1(C(=O)NCCN2CCOCC2)N=C(c2ccc(OCCCO)cc2)O[C@@H]1c1ccccc1	0.831	0.255 (inactive)	0.144	-0.221	0.468	2.87	0.872	1.3	-0.11	1.11
NC(=O)[C@@H]1[C@H]2C(=O)O[C@H](c3ccccc3)[C@H](c3ccccc3)N2[C@H](c2ccc(O)cc2)[C@@]12C(=O)Nc1ccc(C#CC3(O)CCCCCC3)cc12	-0.425	0.339 (inactive)	-0.15	-0.175	0.792	0.514	-0.107	-0.427	-0.571	-0.107
COCCCNC(=O)C1N=C(c2ccc(OCCCO)cc2)N(c2ccccc2)O1 (stereo not given)	0.107	-0.442 (inactive)	0.0836	-0.112	0.778	0.388	-0.193	1.3	-0.289	1.04
CCCCC(O)C1C=CC2C(=O)N(c3ccccc3)C(=O)C2N1Nc1ccccc1F (stereo not given)	0.8	1.54 (inactive)	0.378	0.387	0.747	2.54	0.439	1.12	0.0354	1.13
COc1ccc(CCN2C(=O)[C@@]3(Cc4ccccc42)c2ccccc2C(=O)N(Cc2ccccc2C(F)(F)F)[C@H]3c2ccc(CO)cc2)cc1	-0.951	0.319 (inactive)	-0.0718	-0.193	0.107	0.387	0.184	0.242	0.736	1.13
C=CCN1C(=O)[C@@]2(O[C@@H](CCO)[C@H]([Si](C)(C)c3ccc(OC)cc3)[C@H]2C)c2cc(NC(=O)c3ccc(OC)cc3)ccc21	0.317	-0.265 (inactive)	-0.0006	-0.0836	0.187	0.244	0.0327	1.18	0.927	1.03
C=C/C=C/[C@H]1C(=C)CN([C@@H](Cc2ccccc2)C(=O)OC)[C@@H]1[C@H](O)Cc1ccccc1	-0.668	-0.624 (inactive)	-0.235	-0.195	-0.174	0.25	0.161	-0.24	-0.0454	-0.243
COC(=O)[C@@]1(Cc2ccc(F)cc2)[C@H]2c3cc(C(=O)N(C)C)n(CC4CC4)c3C[C@H]2CN1C(=O)c1ccccc1	1.02	-0.0191 (inactive)	1.65	0.904	0.773	3.27	0.698	1.35	-0.542	1.1
COCCn1c(C(=O)N2CCCC2)cc2c1C[C@H]1CN(C(=O)c3ccccc3)[C@@](Cc3ccc(F)cc3)(C(=O)OC)[C@@H]21	1.02	2 (inactive)	0.309	0.11	0.827	2.96	0.406	1.32	-0.364	1
COC(=O)[C@@]1(Cc2ccc(OC)cc2)[C@H]2c3cc(C(=O)N(C)C)n(Cc4cccc5ccccc45)c3C[C@H]2CN1C(=O)c1ccccc1	1.02	0.0388 (inactive)	0.726	0.624	0.753	3.03	0.506	0.432	0.0735	0.976
CC(C)C[C@@H]1NC(=O)[C@H]2C[C@@H](C(=O)NCCCCCCN)[C@@H](c3ccc(O)cc3)N2C1=O	0.0662	0.0781 (inactive)	-0.0023	0.171	0.728	2.16	0.627	0.633	1.22	1.18

Source: PubChem BioAssay
